# Measurements from PubChem BioAssay (Tox21).
# Records with an inconclusive call do not appear. Unmarked numbers belong to inactive results. Active and inactive are the calls of the source. The call rests on the fitted dose curve; in most records, active means well fitted cell-killing curve with a large enough effect in the repeat runs; inconclusive means weak or mixed curves; inactive means flat fitted curve, though single readings scatter.
# Test: qHTS assay to identify small molecule antagonists of the estrogen related receptor (ERR) signaling pathway from Tox21 library - cell viability counter screen (AID 1224834); further: nearly all actives have a fitted effect of over 30% in size
# Settings: ERR reporter cells viability, CellTiter-Fluor, 17.5 h; series mostly up to 92.4 µM; viability change, negative = cytotoxic: at the top concentration
# Text: National Center for Advancing Translational Sciences [NCATS]
# NIH Chemical Genomics Center [NCGC]
# U.S. Environmental Protection Agency [EPA]
# National Institutes of Environmental Health Sciences [NIEHS]
# National Toxicology Program [NTP]
# U.S. Food and Drug Administration [FDA]
# Estrogen related receptors (ERRs), the first orphan nuclear receptors discovered, play an important role in the control of cellular energy metabolism. ERRs are required for high-energy production in response to the environmental challenges. ERR-alpha was also identified as an adverse marker for breast cancer progression; ERR-alpha-positive tumors have a poor prognosis. To screen and to identify environmental compounds that perturb the ERR signaling pathways could provide valuable information for potential therapeutic or preventive measures in the treatment of metabolic disease. To differentiate true ERR antagonists or agonist from cytotoxic substances, the assay is multiplexed with cell viability assay.
# Tox21 Assay Protocol Summary:
# The ERR cells were dispensed at 2,000 cells/5 ul/well in 1536-well white plates using a Multidrop dispenser. After the assay plates were incubated at a 37 C/5% CO2 incubator for 6 hours, 23 nL of compounds dissolved in DMSO, positive and negative controls or DMSO only was transferred to the assay plate by a pin tool. The plates were incubated at 37 C for 17.5 hours. 1 ul/well of CellTiter-Fluor reagent was added into the assay plates using a Flying Reagent Dispenser. After 30-minute incubation at 37 C/5% CO2, the fluorescence intensity in the plates was measured using a ViewLux plate reader.
# On the % scale 0 is the no-effect control and ±100 the full control effect; potency means the concentration at half of the fitted maximal effect.
Compound,Potency,"viability change, negative = cytotoxic"
O=C1c2ccccc2C(=O)N1CCc1noc(-c2ccc(CN3CCCCCC3)s2)n1,49.9 µM (active),–
CC(C)(c1ccccc1)c1ccccc1,–,-0.551%
CCC1(CO)COCOC1,–,0.861%
CCCCCCCCN,–,-1.18%
c1ccc(C[n+]2cccc3ccccc32)cc1,–,-7.77%
O=C(/C=C/c1ccccc1)OCCc1ccccc1,–,3.42%
CNC(=O)c1cnn(-c2nc(N)c3ncn([C@@H]4O[C@H](CO)[C@@H](O)[C@H]4O)c3n2)c1,–,3.04% [at 42.5 µM]
CC(O)c1ccccc1 (stereo not given),–,-4.55%
CC1=C(Br)C(=O)C(Br)=C/C1=C(/c1ccccc1S(=O)(=O)O)c1cc(Br)c(O)c(Br)c1C,18.6 µM (active),–
CC1(C)[C@H](C(=O)O)N2C(=O)C[C@H]2S1(=O)=O,–,0.243% [at 42.5 µM]
O=C(O)c1cccc(-c2noc(-c3ccccc3F)n2)c1,–,-1.22% [at 42.5 µM]
C(=C\c1ccccc1)/c1ccccc1,–,0.758%
Cc1ccc2c(Br)cc(Br)c(O)c2n1,11.9 µM (active),–
C=COCC(C)C,–,2.84%
CCOC(C)=O,–,2.82%
CC(=O)Oc1ccc([N+](=O)[O-])cc1CCl,30.6 µM (active),–
O=C1NCCN1CCO,–,0.54%
CCCCC(CC)CN (stereo not given),–,-0.932%
CC1(CN2CCC(n3c(=O)[nH]c4ccccc43)CC2)OCc2ccccc2-n2cccc21 (stereo not given),23.7 µM (active),–
CN1CCCC(n2nc(Cc3ccc(Cl)cc3)c3ccccc3c2=O)CC1 (stereo not given),29.8 µM (active),–

Compound,Potency,"viability change, negative = cytotoxic"
COC(=O)c1nc(Cl)c(Cl)nc1N,11.9 µM (active),–
NCCNCCO,–,-1.12%
OCCOCC#CCOCCO,–,2.09%
CCC=CC#N,–,-1.41%
CC(C)c1nc(CN(C)C(=O)N[C@H](C(=O)N[C@@H](Cc2ccccc2)C[C@H](O)[C@H](Cc2ccccc2)NC(=O)OCc2cncs2)C(C)C)cs1,13.3 µM (active),–
CCOC(=O)OC(C)OC(=O)[C@@H]1N2C(=O)[C@@H](NC(=O)[C@H](N)c3ccccc3)[C@H]2SC1(C)C (stereo not given in full),–,-3.44% [at 42.5 µM]
CC(=O)Nc1cc(S(=O)(=O)O)cc2cc(S(=O)(=O)O)c(N=Nc3ccccc3)c(O)c12,24.3 µM (active),–
C=Cc1ccc(S(=O)(=O)O)cc1,–,-7.6%
CC(CCC(=O)O)C(=O)O (stereo not given),–,2.85%
Cc1cc(O)ccc1O,61.8 µM (active),–
C=C(C)C(=O)OCCCCCCCCCCCCC,–,-0.336%
CC(=O)Nc1ccc(C)cc1C,–,0.956%
C[C@H]1C[C@H](O)c2ccsc2S1(=O)=O,–,-0.438% [at 42.5 µM]
C=C(C)CCCC(C)CCO (stereo not given),–,-5.52%
CC(C)=CCC/C(C)=C/CC/C(C)=C/C(=O)OCC(=O)[C@@]1(O)CC[C@H]2[C@@H]3CCC4=CC(=O)C=C[C@]4(C)[C@H]3[C@@H](O)C[C@@]21C,29.8 µM (active),–
CC[N+](CC)(CCNC(=O)C(=O)NCC[N+](CC)(CC)Cc1ccccc1Cl)Cc1ccccc1Cl,–,0.357% [at 42.5 µM]
CC(C)=CCC1C(=O)N(c2ccccc2)N(c2ccccc2)C1=O,–,-3.48% [at 42.5 µM]
CC/C=C1/OC(=O)c2ccccc21,–,0%
CC(=O)c1ccc([N+](=O)[O-])cc1,–,0.525%
COc1cc(Nc2c(C#N)cnc3cc(OCCCN4CCN(C)CC4)c(OC)cc23)c(Cl)cc1Cl,9.44 µM (active),–
